Shown are actives, neighbours in structure and some others; about 2.4% of the full set was active somewhere.
POLI inh = DNA polymerase iota (human) inhibition; Potency, µM (series often up to 115 µM), for the others: top-dose activity, negative = inhibition, most hits filed as inhibitors; Pol iota fluorescent replication assay, 10 min; 390,000 tested, 1% active; also: potency is read from the fitted curve at half-maximal effect
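Fluorescent replication assay read twice, at 0 min and 10 min after adding 50 nM (final) substrate. Enzyme (10 nM) and compounds were first incubated 15 min at room temperature; enzyme-free buffer wells were negative controls.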
FEN1 inh = blocks human flap endonuclease 1 | Potency, µM (titrated, usually from 114 µM), for inactives: at the top dose activity change, negative = inhibition, hits mostly inhibitors | 390,000 tested, 0.35% active | Recombinant FEN1 flap cleavage, fluorescence, 15 min | P39748; also: potency is read from the fitted curve at half-maximal effect; % is scaled to controls: 0 for no effect and ±100 for the full control effect; nearly all actives have a fitted effect of over 65% in size
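Concentration–response screening of FEN1 (10 nM): 15 min compound preincubation at room temperature, reaction started with 50 nM substrate and read at 0 and 15 min. Corrected, normalized data were fitted by a four-parameter Hill equation.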
WRN helicase inh = inhibitors of human WRN helicase | Potency, µM (doses to about 114 µM), inactives show at the highest dose activity change, negative = inhibition, most hits filed as inhibitors | 360,000 tested, 0.46% active | Q14191 | WRN helicase unwinding, fluorescent forked duplex, kinetic | AID 651768; also: potency is read from the fitted curve at half-maximal effect; % is scaled to controls: 0 for no effect and ±100 for the full control effect; nearly all actives have a fitted effect of over 55% in size
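Primary qHTS, 1536-well format. 20 nM WRN + compound, 15 min RT; start with 100 nM forked fluorophore/quencher duplex, 2 mM ATP (final); kinetic read ex 525/em 598 nm.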
Pol eta inh-1 = inhibitors of human DNA polymerase eta. Potency, µM (top dose mostly 114 µM), for the others: at the top dose activity change, negative = inhibition, most hits filed as inhibitors. Q9Y253. recombinant Pol eta, fluorescent DNA replication assay. 390,000 tested, 1.2% active; also: potency is read from the fitted curve at half-maximal effect; % is scaled to controls: 0 for no effect and ±100 for the full control effect
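Pol eta (10 nM) was preincubated with compounds for 15 min at room temperature, after which fluorescent replication substrate (50 nM final) was added to start the reaction. Fluorescence was read kinetically at 0 and 10 min.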
POLB inh = DNA polymerase beta (human) inhibition. AID 485314. Pol beta primer extension/strand displacement, fluorescence kinetic. P06746. Potency, µM (series often up to 114 µM), inactives show top-dose activity change, negative = inhibition, most hits filed as inhibitors. 340,000 tested, 1.3% active; also: potency is read from the fitted curve at half-maximal effect; % is scaled to controls: 0 for no effect and ±100 for the full control effect
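Curves were derived by four-parameter Hill fits of normalized qHTS data. The kinetic fluorescent primer-extension read was taken at 0 and 10 min after 50 nM substrate, following a 15 min room-temperature preincubation of 10 nM enzyme with compounds.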
Pol kappa inh-1 = inhibitors of human DNA polymerase kappa; 400,000 tested, 0.53% active; Q9UBT6; Potency, µM (top dose mostly 107 µM), without a hit: at the highest dose activity, negative = inhibition, hits mostly inhibitors; purified Pol kappa, fluorescent DNA synthesis assay, 10 min; also: potency is read from the fitted curve at half-maximal effect; % is scaled to controls: 0 for no effect and ±100 for the full control effect
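Enzyme at 10 nM met test compounds for 15 min at room temperature. Substrate addition (50 nM final) began the reaction, which was monitored by fluorescence at 0 and 10 min.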
GALK confirm = confirmation of human galactokinase (GALK) inhibitors. AID 2015. purified GALK, Kinase-Glo ATP depletion luminescence. 150 tested, 70% active. shares compounds with Pol eta inh-1. Potency, µM (doses to about 115 µM), without a hit: at the top dose activity, negative = inhibition, most hits filed as inhibitors
Redox cycling = redox cycling activity in phenol red-HRP assay. Phenol red-HRP H2O2 redox cycling, absorbance 600 nm. 150 tested, 40% active. shares compounds with Pol eta inh-1. Potency, µM (doses to about 115 µM), inactives show top-dose activity change, negative = H2O2 signal, most hits filed as inhibitors
HEK293 tox = reduces HEK-293 cell viability in GALK counter-screen. shares compounds with Pol eta inh-1. HEK-293 viability, ATP luminescence (CellTiter-Glo), 24/48 h. Potency, µM (series often up to 46.1 µM), without a hit: top-dose activity change, negative = cytotoxicity, usual class: inhibitors. 170 tested, 10% active; also: potency is read from the fitted curve at half-maximal effect; % is scaled to controls: 0 for no effect and ±100 for the full control effect
Pol kappa inh-2 = confirmation of human DNA polymerase kappa inhibitors; shares compounds with Pol eta inh-1; purified Pol-kappa, fluorescent strand-displacement substrate; Potency, µM, most hits filed as inhibitors; 920 tested, 76% active; AID 720501; also: potency is read from the fitted curve at half-maximal effect
Pol eta inh-2 = confirmation of human DNA polymerase eta inhibitors; shares compounds with Pol eta inh-1; Pol eta primer extension, TAMRA/BHQ fluorescence, 10 min; Potency, µM, actives largely listed as inhibitors; 2,600 tested, 64% active; AID 720502; also: potency is read from the fitted curve at half-maximal effect
* hit, by the source's call; u = inconclusive; x = no result shown; ! = not confirmed by another sample; [ ] = another dose, or the depositor's remark. Calls follow the shape of the dose curve; as a rule, active = well fitted curve in the direction sought with a large enough effect; inconclusive = small, poorly fitted or top-dose-only effect, or another doubt; inactive = no such curve, though single readings can be large; an effect the other way counts as inactive or inconclusive.

SMILES	POLI inh	FEN1 inh	WRN helicase inh	Pol eta inh-1	POLB inh	Pol kappa inh-1	Pol eta inh-2	others
COc1cc(/C=C2\NC(=S)NC2=O)ccc1OCc1cccc(C(=O)O)c1	u	-26%	u	22µM*	u	u	38*	Pol kappa inh-2=21*
Cc1ccc(OCC(=O)Nc2ccc(O)c(-c3nc4cc(C)c(C)cc4o3)c2)cc1	10%	-11%	x	x	x	0%	x
COc1ccc(-c2[nH]c3ccccc3c2SCCNC(=O)c2cc(OC)c(OC)c(OC)c2)cc1	-2%	-15%	x	-10%	0%	-8%	x
CCC(=O)c1ccc(OCC(=O)Nc2nc(-c3cccnc3)cs2)cc1	13µM*	-25%	u	13µM*	x	-31%	67*
O=C(/C=C/c1ccco1)Nc1cccc(NC(=O)/C=C/c2ccco2)n1	35µM*	2%	-16%[11.6 µM]	20µM*	25µM*	-30%	u
NS(=O)(=O)c1ccc(-c2ccc(/C=N/Nc3ccc(C(=O)O)cc3)o2)cc1	50µM*	u	-11%	28µM*	-16%	u	u
Cc1sc(N)nc1-c1cccc([N+](=O)[O-])c1	-1%	-12%	x	x	x	-19%	x
O=C(O)COn1c(-c2ccccc2)nc2ccc([N+](=O)[O-])cc21	u	-5%	-13%[11.6 µM]	18µM*	35µM*	u	u
O=C1ON=C(c2ccccc2)/C1=C/c1ccc(O)c(O)c1	u	u	u	22µM*	-17%	12%	60*	GALK confirm=u;Redox cycling=-16%;HEK293 tox=-3%
CC(=O)Nc1ccc(NC(=S)NC(=O)/C=C/c2ccco2)cc1	u	50µM*	u	28µM*	-3%	45µM*	60*
C/C(=N\Nc1ccc(C(=O)O)cc1)c1ccc2c(c1)Nc1ccccc1S2	22µM*	u	-35%	25µM*	u	u	76*
Cc1ccccc1CN1CCCN(CC(=O)Nc2c(C)cccc2C)S1(=O)=O	43%	-2%	x	-20%	3%	-7%[60.1 µM]	x
Cn1cccc1-c1cc(C(=O)N/N=C/c2ccc([N+](=O)[O-])cc2)[nH]n1	20%	-10%	-17%	3%	11%	-7%	x
CCOC(=O)C(=O)Nc1nc(-c2ccc3c(c2)CCN3C(=O)C2CC2)c(C)s1	-11%	-3%	1%	14µM*	-6%	-3%	u
COc1ccccc1C(=O)N/C(=C/c1ccco1)C(=O)Nc1cccc(C(=O)O)c1	u	u	u	20µM*	u	45µM*	76*	Pol kappa inh-2=34*
CCOC(=O)c1ccc(NC(=O)c2c(NCc3cccs3)sc3c2CCCCC3)cc1	u	u	x	79µM*	u	-8%[60.1 µM]	u
